Screens deposited in PubChem BioAssay by National Center for Advancing Translational Sciences (NCATS).
Rows were chosen to be rich in hits. Some 5.9% of all compounds tested hit in one or more screens of this group.
Gal4-VP16 FLuc: counter-screen for ROR gamma inhibitors: Gal4-VP16 reporter; Potency, µM (doses to about 53.6 µM), for inactives: at the highest dose activity, negative = inhibition, most hits filed as inhibitors; 310,000 tested, 3.5% active; AID 2546; Drosophila S2 Gal4-VP16 UAS-luciferase, luminescence, 20 h;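 further: Gal4-VP16 expression switched on by copper sulfate through the metallothionein promoter; potency means the concentration at half of the fitted maximal effect; nearly all actives have a fitted effect of over 50% in size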
rTrxR1 inhibitor: inhibitors of rat thioredoxin reductase 1; O89049; recombinant rTrxR1, NADPH fluorescence consumption, selenite substrate; Potency, µM (series often up to 114 µM), without a hit: at the highest dose activity change, negative = inhibition, hits mostly inhibitors; 390,000 tested, 1% active; AID 588453; further: potency means the concentration at half of the fitted maximal effect; nearly all actives have a fitted effect of over 65% in size
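Rat TrxR1 (90 nM in the dispensed reagent) was pre-reduced with 400 uM NADPH for 5 min at room temperature, then incubated with compound for 15 min. After 400 uM selenite was added, NADPH fluorescence (Ex 340/Em 450 nm) was followed for 8 min.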
GALK inhibitor: blocks human galactokinase activity. 270,000 tested, 0.007% active. P51570. Potency, µM (top dose mostly 57.5 µM), for the others: at the highest dose activity change, negative = inhibition, most hits filed as inhibitors. Purified GALK, Kinase-Glo residual ATP luminescence; further: potency means the concentration at half of the fitted maximal effect
Target sequence (P51570 whole entry, looked up): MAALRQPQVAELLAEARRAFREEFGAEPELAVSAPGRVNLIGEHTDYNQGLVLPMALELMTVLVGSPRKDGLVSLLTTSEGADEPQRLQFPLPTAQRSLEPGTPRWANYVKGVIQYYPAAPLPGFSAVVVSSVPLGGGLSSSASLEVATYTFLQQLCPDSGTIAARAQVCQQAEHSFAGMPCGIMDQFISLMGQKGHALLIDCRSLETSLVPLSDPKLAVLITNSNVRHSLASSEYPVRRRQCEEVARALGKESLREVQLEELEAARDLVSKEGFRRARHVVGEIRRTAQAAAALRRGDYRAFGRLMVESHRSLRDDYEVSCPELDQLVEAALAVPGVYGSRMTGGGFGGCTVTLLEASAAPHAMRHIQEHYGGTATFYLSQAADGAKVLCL
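The enzyme phosphorylates galactose (100 uM) using ATP (35 uM); inhibition is detected as higher residual ATP, quantified by bioluminescence after 1 h reaction at room temperature, pH 8.0.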
RORgamma inh: ROR gamma (mouse) transcription inhibition; AID 2551; Potency, µM (doses to about 53.6 µM), inactives show top-dose activity change, negative = inhibition, hits mostly inhibitors; 310,000 tested, 5.4% active; Drosophila S2 Gal4-RORgamma UAS-luciferase reporter, 20 h; P51450; further: potency means the concentration at half of the fitted maximal effect; nearly all actives have a fitted effect of over 60% in size
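Drosophila Schneider cells stably carrying a metallothionein-driven Gal4 DBD–ROR gamma fusion and a UAS-Photinus luciferase reporter were exposed to compound for 1 hr, then induced with copper sulfate (700 uM final) for 20 hr at ambient temperature before luminescence reading.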
TrxR1 substrate: rat thioredoxin reductase 1 substrate activity | O89049 | purified TrxR1 substrate turnover, NADPH consumption readout | Potency, µM (titrated, usually from 114 µM), without a hit: at the top dose activity change, negative = substrate turnover | 390,000 tested, 0.01% active | AID 588456; further: potency means the concentration at half of the fitted maximal effect; nearly all actives have a fitted effect of over 50% in size
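Rat TrxR1, dispensed at 90 nM, was prereduced with 400 uM NADPH (final) for 5 min at ~22 deg C, then incubated with compound 15 min before 400 uM selenite. A first-read NADPH fluorescence drop versus no-compound background flagged substrates.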
Coupling enz: counter-screen for Giardia aldolase inhibitors: coupling enzyme system | 290,000 tested, 0.67% active | coupling enzyme system counterscreen, AmpLite Red fluorescence | AID 2472 | activity change, negative = inhibition, % at 58.2 µM, hits read low; in the data active means activity change below about -30%
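Fluorescence at 525 nm excitation and 598 nm emission measured inhibition of the coupled detection system without aldolase. Compounds (at 57.5 uM final) were preincubated 10 min at room temperature with coupling enzyme reagent before a 20 min substrate/AmpLite Red step.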
Starred values were filed as active, the others as inactive; ? = inconclusive; . = not tested or not shown; [ ] = dose if it differs, or a comment. Unless noted, the call rests on the fitted dose curve; in most records, active means well fitted curve in the direction sought with a large enough effect; inconclusive means small, poorly fitted or top-dose-only effect, or another doubt; inactive means no such curve, though single readings can be large; an effect the other way counts as inactive or inconclusive. On the % scale 0 is the no-effect control and ±100 the full control effect.

SMILES	Gal4-VP16 FLuc	rTrxR1 inhibitor	GALK inhibitor	RORgamma inh	TrxR1 substrate	Coupling enz
CCCOc1ccc(CNC(=S)Nc2ccccc2)cc1Cl	7.1µM*	9%	-4%	5µM*	-2%	-1
C=CCn1c(SCC(=O)NCC2CCCO2)nc2scc(-c3ccco3)c2c1=O (stereo not drawn)	5%	-38%	-1%	-21%	7%	1
O=c1c(-c2cc(F)cc(F)c2)nc2cnc(N3CCNCC3)nc2n1-c1ccccc1	-7%	.	.	-6%	.	3
Cc1cc(C(=O)N/N=C/c2c(C)[nH]n(-c3ccccc3)c2=O)n[nH]1	?	11%	1%	10µM*	-11%	-1
O=C(Cc1ccccc1)N/N=C/c1cccs1	5%	3%	3%	-11%	-7%	-1
O=C1N/C(=C/c2ccc(N3CCCC3)cc2)C(=O)N1c1ccccc1	-13%	7%	3%	3%	-2%	0
O=C(Nc1nc2c(s1)CCCC2)c1ccc(Br)s1	?	17%	-3%	11µM*	6%	-7
COc1ccc(N2CCN(CCCNC(=O)c3cnn(-c4ccc(C)cc4)c3-n3cccc3)CC2)cc1	.	?	.	.	1%	.
S=C(NC1CCCC1)N1CCN(c2cccc(Cl)c2)CC1	-25%	3%	0%	11µM*	-2%	5
Cc1cc(C(=O)N/N=C/c2c(C)n(C)c3ccccc23)n[nH]1	0%	0%[57.1 µM]	.	6%	0%[57.1 µM]	-5
O=C(NCCc1ccc(O)c(O)c1)C1COc2ccccc2O1 (stereo not drawn)	-17%	45µM*	0%	1%	4%	-8
CC(C)(C)OC(=O)CNC(=O)c1nc[nH]c1C(=O)N1CCN(c2ccccc2)CC1	-24%	19%	.	13µM*	3%	3
CS(=O)(=O)N(Cc1ccc(F)cc1)Cc1nc2ccccc2c(=O)[nH]1	1%	5%	-3%	-14%	0%	-1
COc1ccc(/C=N/n2c(-c3ccc(C)cc3)n[nH]c2=S)cc1OC	-12%	-15%	-2%	3.2µM*	-7%	3
Cn1cc(CNCc2cn[nH]c2-c2ccc(F)cc2)c(-c2ccc3c(c2)OCCO3)n1	0%	13%	3%	12%	-1%	2
Cc1ccc(OCc2ccccc2Br)c([N+](=O)[O-])n1	-1%	3%	4%	-18%	-5%	4
Cc1cc(=O)oc2cc(OCC(=O)NC(Cc3c[nH]c4ccc(O)cc34)C(=O)O)c(Cl)cc12 (stereo not drawn)	-5%	-6%	.	10%	2%	-6
C[C@@H]1C2CC(C/C2=N\NC(=O)c2ccncc2)C1(C)C (stereo partly drawn)	13µM*	29%	5%	7.9µM*	-1%	.
CC1=C(C(=O)Nc2ccccc2C(F)(F)F)C(c2sccc2C)NC(=S)N1 (stereo not drawn)	-2%	8%[57.1 µM]	4%	20µM*	4%	1
Cc1csc(NC(=O)c2ccccc2C(=O)O)n1	5%	-5%	-5%	12%	-7%	-3
Cc1noc(C)c1C(=O)Nc1nc2ccc(S(C)(=O)=O)cc2s1	11µM*	-2%	-4%	-32%	-6%	.
CC(=O)C1=C(c2ccccc2)NC(=O)NC1c1ccc(O)c(Cl)c1 (stereo not drawn)	-1%	11%	1%	3%	-4%	3
COc1cc(OC)cc(C(=O)O/N=C(\N)c2cccc(C)c2)c1	?	12%	5%	-32%	-6%	1
O=S(=O)(c1cccc2ccccc12)N1CCC2CC1c1cc(-c3ccc(F)cc3)ccc12 (stereo not drawn)	.	28%	.	.	-1%	.
Cc1ccc(C(=O)NC(=S)N2CCN(C)CC2)cc1	7.1µM*	-22%	0%	0%	-13%	1
SMILES	Gal4-VP16 FLuc	rTrxR1 inhibitor	GALK inhibitor	RORgamma inh	TrxR1 substrate	Coupling enz
CCCS(=O)(=O)c1ncc(Cl)c(C(=O)N2CCN(c3ccc(OC)cc3)CC2)n1	.	8.9µM*	.	.	5%[57.1 µM]	.
CN(C)S(=O)(=O)c1cccc(NC(=S)NC2CCCCC2)c1	12%	-18%	0%	-40%	-2%	-1
O=C(CC(=O)Nc1nc(C23CC4CC(CC(C4)C2)C3)cs1)NCCO	3%	-14%	4%	-2%	?	5
COc1ccc(CC(=O)OCC(=O)Nc2ccc3c(c2)OCO3)cc1OC	-12%	20%[57.1 µM]	-1%	36%	2%[57.1 µM]	-1
CN(C)NC(=S)NC1CC2CCC1C2 (stereo not drawn)	13µM*	17%	.	5.6µM*	4%	2
COc1ccccc1/C=C/C(=O)Nc1ccc2c(c1)OCCO2	-24%	4%	-1%	1.6µM*	-4%	-11
CC(=O)c1cccc(NC(=O)CC2S/C(=N/N=C/c3ccccc3)NC2=O)c1 (stereo not drawn)	-11%[10 µM]	23%	-10%	0%	1%	1
O=C1CSc2ccc(S(=O)(=O)CCC(=O)NC3CCCCC3)cc2N1	1%	14µM*	1%	23%	3%	.
O=c1ccc2cc(S(=O)(=O)NCc3ccc(Br)cc3)ccc2[nH]1	.	6%[57.1 µM]	.	.	-2%[57.1 µM]	.
Cc1ccc(SCc2cc(=O)[nH]c(/N=C(\N)Nc3ccccc3Sc3ccccc3)n2)cc1	2%	-10%	3%	2%	-8%	3
CCOC(=O)C1=NN(C(=O)c2ccc(OC)cc2)C(O)(c2ccc(Cl)cc2)C1 (stereo not drawn)	?	-3%[57.1 µM]	2%	10µM*	1%[57.1 µM]	1
COc1ccc(NC(=O)c2cc(S(=O)(=O)N(Cc3ccccc3)c3ccccc3)ccc2Cl)cn1	-12%	14%[57.1 µM]	3%	4%	7%[57.1 µM]	-44*
CN(Cc1nc(-c2ccncc2)no1)S(=O)(=O)c1ccccc1	9%	0%[57.1 µM]	2%	2.5µM*	3%[57.1 µM]	11
CC(C)(C)c1ccc(-c2cc(-c3ccccc3O)[nH]n2)cc1	7.1µM*	18%	0%	?	6%[57.1 µM]	-6
Cc1ccc(C)c(CN2C(=O)COc3ccc(C(=O)c4ccccc4C(=O)O)cc32)c1	-20%	10%[57.1 µM]	8%	?	2%[57.1 µM]	-35*
C=CCNC(=S)N/N=C(\C)c1cccc(NC(C)=O)c1	?	-10%	12%	3.5µM*	1%	1
Cc1[nH]n(-c2ccccc2)c(=O)c1/C=N/NC(=O)c1ccc(O)cc1O	7.1µM*	-1%	-2%	1.8µM*	-7%	-13
CCCN(CCC)C(=S)NC(=O)c1ccc(Cl)cc1Cl	0.89µM*	-7%	5%	0.28µM*	1%	1
COc1ccccc1N=Nc1[nH]c2ccc(C)cc2c1O	4%	-12%	1%	32%	-4%	-1
COc1ccc(-c2cn3ccccc3n2)cc1OC	-16%	63%[57.1 µM]	9%	5%	212%[57.1 µM]	-23
O=C(Nc1cccc(O)c1)c1noc2c1CCc1ccccc1-2	1.4µM*	-3%	0%	0.35µM*	-6%	-4
O=C(COc1ccc(Cl)cc1Cl)NC(=O)c1ccccc1	-9%	28%	-2%	-17%	1%	.
CCOc1ccc2nc(N3CCCC(C(=O)NCCCN4C(C)CCCC4C)C3)sc2c1 (stereo not drawn)	-4%	1%	4%	9%	3%	.
